Bioassay records deposited in PubChem BioAssay by The Scripps Research Institute Molecular Screening Center.
Hits are enriched below; roughly 4.8% of the tested compounds scored in any of these assays.
hgDAF12 agonist: activates the H. glycines DAF-12 receptor ligand-binding domain; HEK293 GAL4-hgDAF12 UAS-luciferase reporter, agonist luminescence; normalized to butyrate control; activation, % at 6.8 µM; 370,000 tested, 1.8% active; AID 687014;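 active = activation above a cutoff set at the mean of all screened compounds plus 3 SD, cut at about 10% in these data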;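 also: 0% = DMSO wells and 100% = sodium butyrate wells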
hcDAF12 agonist: H. contortus DAF-12 activation, primary screen. HEK293 hcDAF-12 lit1-tk-luc reporter, luminescence; 0% DMSO, 100% Δ7-dafachronic acid. activation, % at 6.8 µM. 370,000 tested, 1.4% active;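 active = activation above the mean of all tested compounds plus 3 SD, cut at about 5.5% in these data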;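 also: 100% = response to 3 µM Δ7-dafachronic acid high control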
SMARCA2 activ: activators of SMARCA2 function. AID 652017. MG213 cells, MMTV-luciferase reporter, dexamethasone, overnight. 370,000 tested, 1% active. activation, % at 9.1 µM; in the data active = activation above about 7.8%;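 also: 0% = vehicle wells and 100% = reference activator wells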
ssDAF-12 act: activators of S. stercoralis DAF-12 nuclear receptor; HEK293 ssDAF-12/GRIP1 lit1-tk-luc reporter, luminescence; % of 3 µM dafachronic acid response; activation, % at 6.8 µM; 370,000 tested, 1% active;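 active = activation above the mean over all tested compounds plus 3 SD, cut at about 0.9% in these data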;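 also: 0% = DMSO-only wells and 100% = 3 µM delta7-dafachronic acid wells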
DAX1 inh-1: inhibits human nuclear receptor DAX1; 340,000 tested, 0.99% active; P51843; AID 504766; HEK293 Gal4-DAX1 luciferase reporter, luminescence; inhibition, % at 6.75 µM;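 active = inhibition above the mean over all tested compounds plus 3 SD, cut at about 4.2% in these data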;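 also: 0% = DAX1-transfected cells with DMSO and 100% = empty-vector control cells with DMSO; inhibition shows as a rise in luminescence from relieved DAX1 repression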
Target sequence (P51843 207-470 limits assumed): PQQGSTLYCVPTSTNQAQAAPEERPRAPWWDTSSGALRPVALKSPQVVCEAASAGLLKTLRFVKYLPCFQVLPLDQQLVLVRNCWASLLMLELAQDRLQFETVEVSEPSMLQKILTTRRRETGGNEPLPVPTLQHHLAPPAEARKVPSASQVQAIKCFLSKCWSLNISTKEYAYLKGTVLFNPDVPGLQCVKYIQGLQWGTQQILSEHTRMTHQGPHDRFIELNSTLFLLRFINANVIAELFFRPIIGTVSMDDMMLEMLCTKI
DAX1 inh-2: blocks DAX1 repression of SF-1 activated StAR promoter; inhibition, % at 6.8 µM; HEK293T StAR-luciferase reporter, SF-1/DAX-1 repression relief; 370,000 tested, 1.1% active;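 active = inhibition above the mean over all tested compounds plus 3 SD, cut at about 3.6% in these data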;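 also: 0% = DAX-1 cells with DMSO and 100% = cells lacking DAX-1 with DMSO; higher inhibition means more luminescence from relief of DAX-1 repression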
SMARCA2 conf: SMARCA2 activation, confirmation screen; shares compounds with SMARCA2 activ; 3,500 tested, 30% active; activation, % at 9.1 µM; MG213 cells, MMTV-luciferase with dexamethasone, luminescence, overnight; MG213 cells expressing E1A, Rb sequestered; DMSO wells 0%, reference activator 100%; AID 652260;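 active = activation above its plate's cutoff, the mean activation of tested wells plus 3 SD, cut at about 7.9% in these data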
GAL4-VP16 Luc: activates GAL4-VP16 luciferase, flagging SMARCA2 activator hits; shares compounds with SMARCA2 activ; HEK293 GAL4-VP16 pG5luc reporter, luciferase luminescence; scaled: DMSO wells 0%, SAHA wells 100%; activation, % at 9.1 µM; 3,500 tested, 41% active; AID 686939;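 active = activation above the solvent-only control well mean plus 3 SD, averaged across control plates, cut at about 5.2% in these data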
* = called active by the depositor; . = no result given.

SMILES	hgDAF12 agonist	hcDAF12 agonist	SMARCA2 activ	ssDAF-12 act	DAX1 inh-1	DAX1 inh-2	SMARCA2 conf	GAL4-VP16 Luc
CC(C)N(Cc1cn(Cc2ccccc2)nn1)S(=O)(=O)c1ccc(F)cc1Br	-4	-3	8.7*	-1	.	-1	-2	0
COc1cc(C)ccc1OCc1cc(C(=O)N2CCN(C)C[C@@H]2c2ccccc2)no1	4	1	8.7*	-1	1	0	4	2
CCCCC(=O)Nc1ccc2c(c1)nc1n2CCSC1	7	2	8.1*	-1	1	1	8.0*	5.8*
Nc1ccc(C(=O)NN2C(=O)[C@H](Cl)C2c2ccc(Cl)cc2)cc1 (some centres undefined)	4	5.9*	8.3*	0	0	-3	-15	1
O=C(C[C@H]1C[C@H](C(=O)N2CCOCC2)[C@@]2(CCC3CCCC3)c3[nH]c4cc(-c5ccco5)ccc4c3CCN2C1=O)NCCC1=CCCCC1	.	.	.	.	0	.	.	.
CN(C)/N=C/c1cc([N+](=O)[O-])ccc1O	0	0	1	-1	-2	1	.	.
C=CCNC(=O)c1cc(-c2ccc3c(c2)OCO3)on1	8	5	9.1*	0	1	1	8.2*	10*
COc1ccc(C)cc1NC(=O)c1cnc2n(c1=O)CCS2	1	0	9.8*	-2	2	1	3	2
Cc1ccc(S(=O)(=O)/N=C(/c2ccccc2)N2CCOCC2)cc1	-1	-1	8.2*	-1	0	0	-2	1
Cc1ccc(C(C)C)c(OCC(O)CN2CC(C)OC(C)C2)c1 (centres undefined)	-3	-2	-3	-2	-1	0	.	.
COCCN1CCN(C(=O)c2cc(COc3ccc(Cl)cc3OC)on2)CC1	6	4	8.3*	0	1	4.3*	14*	9.7*
CNc1nnc(-c2cc3cc(Cl)ccc3oc2=O)s1	3	0	9.7*	-1	2	1	10*	11*
COc1ccc(NC(=O)c2cc(-c3ccc(F)cc3C)n[nH]2)cc1OC	-4	-3	-3	-1	.	2	.	.
O/N=C(/CCc1ccccc1)c1ccc2c(c1)OCCO2	11*	2	12*	-1	1	3	12*	12*
CC1(C)CC(=O)C2=C(C1)Nc1ccccc1S2	0	2	0	-1	0	0	.	.
Nc1nc(N)n(-c2ccccc2)c(=Nc2ccccc2)n1	0	-2	1	-1	1	0	.	.
COc1cc(F)ccc1-c1cc(C(=O)NCc2ccc(F)cc2)[nH]n1	-4	-3	-5	-2	.	-1	.	.
CCC1CCCCN1C(=O)CSc1nnc(-c2cccs2)o1 (centres undefined)	9	3	8.0*	1.0*	1	2	12*	8.4*
CCC(=O)NC(c1ccccc1)c1nc2ccccc2[nH]1 (centres undefined)	3	2	8.5*	-1	4	1	3	2
Fc1cccc(Cc2c(-c3cccc(Br)c3)nc3ccc(Cl)cn23)c1	5	1	3	0	.	2	.	.
Cc1ccccc1CN(C)C(=O)CNC(=O)c1ccc2ccccc2c1	0	-2	-2	-1	1	0	.	.
Nc1cccnc1Oc1ccccc1F	0	1	-1	-2	3	0	.	.
O=C(Nc1nc2ccccc2[nH]1)C1CCC1	9	2	8.9*	-2	2	2	3	8.7*
